TRHR PAM: allosteric enhancers of human TRH receptor | P34981 | TRHR cells, fluo-8 calcium fluorescence, EC20 TRH enhancement | enhancement, % at 2 µM | 0.66% of 360,000 active; in the data active = enhancement above about 30%; also: 0% is about no effect
Target sequence (P34981 whole entry, looked up): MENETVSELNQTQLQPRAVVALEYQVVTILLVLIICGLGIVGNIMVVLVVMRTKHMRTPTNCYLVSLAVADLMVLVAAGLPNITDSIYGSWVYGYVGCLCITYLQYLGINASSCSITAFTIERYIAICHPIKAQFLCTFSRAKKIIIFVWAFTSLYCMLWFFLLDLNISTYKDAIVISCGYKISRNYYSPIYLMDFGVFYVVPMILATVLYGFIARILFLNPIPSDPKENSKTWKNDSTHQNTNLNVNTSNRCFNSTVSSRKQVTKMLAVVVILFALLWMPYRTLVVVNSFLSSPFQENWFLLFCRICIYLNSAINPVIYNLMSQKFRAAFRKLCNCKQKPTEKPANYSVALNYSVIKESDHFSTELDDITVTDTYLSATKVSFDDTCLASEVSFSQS
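Enhancer read-out: after compound pinning and an initial kinetic agonist-mode read, an EC20 of TRH (10 nM final) was injected and fluo-8 calcium signal (Ex 480/Em 530) followed at 1 s/cycle for 100 cycles in TRHR-expressing cells.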
D1 agonist: activates the human D1 dopamine receptor; HEK293 T-REx D1 cells, calcium flux, agonist mode; 1% of 360,000 active; activation, % at 2 µM; P21728; also: 0% is about no effect
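Tetracycline-induced HEK293 TREx D1 cells, force-coupled to calcium signalling, were dye-loaded with a no-wash calcium kit. Compound was pin-added after a 10 s baseline. Fluorescence was read kinetically at 1 cycle/s for 180 s, with calcium rises flagged as agonism.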
TRHR ag: TRH receptor (human) agonism; P34981; TRHR cells, calcium flux fluo-8, FDSS agonist mode; activation, % at 2 µM; 0.18% of 360,000 active; AID 493084; also: 0% is about no effect
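Fluo-8-loaded TRHR cells; 10 s baseline, compound added, kinetic Ca2+ fluorescence read 1/s, agonist mode.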
D1 PAM: human D1 dopamine receptor positive modulation | HEK293 TREx D1 cells, calcium flux, dopamine EC20 potentiation | potentiation, % at 10 µM | P21728 | 0.036% of 360,000 active; in the data active = potentiation above about 30%; also: 0% is about no effect
LDHA block: LDHA (human) enzyme inhibition; P00338; purified LDHA, NADH/diaphorase-resazurin fluorescence; active compounds read low; activity change, % (values are at about 110 or 230 µM); 0.15% of 480,000 active; AID 1347041; in the data active = activity change below about -30%;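 also: plate controls were DMSO wells for no effect and wells without enzyme for full effect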
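Enzyme activity of human lactate dehydrogenase 5 (2 nM; 0.06 mM NADH, 0.2 mM pyruvate, 5 min, RT) is measured via a resazurin/diaphorase fluorescence readout of residual NADH.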
D1 antag: human D1 dopamine receptor antagonism; P21728; HEK293 TREx D1 cells, calcium flux, dopamine EC80; active compounds read low; activity change, negative = inhibition, % at 10 µM; 3.2% of 360,000 active; AID 504652; in the data active = activity change below about -30%; also: % is scaled to controls: 0 for no effect and ±100 for the full control effect
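Cells carrying a force-coupled, tetracycline-inducible human D1 receptor report calcium flux. Each well gets a 10 s baseline, compound with 180 s monitoring, then an EC80 dopamine stimulus with a second 180 s kinetic read.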
An asterisk follows results filed as active; ! = not confirmed by another sample. A selection: hits, their analogues and other compounds. The true share with any hit is near 3.6%. Rule as the data show it, unless noted: active = activation above about 30%; inactive = the rest.

Screening O=C(NCc1ccccc1)C1CCN(c2ncnc3c2nc2n3CCCCC2)CC1 returned TRHR PAM 3.7, D1 agonist -0.5, TRHR ag -0.4, D1 PAM -2.9, LDHA block -4.9 and D1 antag -32.6*.
CCCN1C(=O)/C(=C/c2c(N3CCNC(=O)C3CC(=O)OC)nc3c(C)cccn3c2=O)SC1=S (stereo not given) was read as TRHR PAM 17.0, D1 agonist 265.3*, TRHR ag 75.7*, D1 PAM 15.2 and D1 antag -30.1*.
For COc1ccc(-n2cc(CNC3CCN(C)CC3)c(-c3cccc(F)c3)n2)cc1 the results were TRHR PAM 8.6, D1 agonist 46.2*, TRHR ag 8.1, D1 PAM -2.1, LDHA block -1.2 and D1 antag 1.7.
`c1cc[n+](CCC[n+]2ccccc2)cc1` gave TRHR PAM 4.9, D1 agonist 1.0, TRHR ag 1.0, D1 PAM -8.6, LDHA block -31.0*! and D1 antag 15.4.
For COc1cccc(C(=O)Nc2nc3c(s2)CN(C)CC3)c1 the results were TRHR PAM 24.2, D1 agonist 98.9*, TRHR ag -0.3, D1 PAM -3.3, LDHA block -10.0 and D1 antag 8.7.
Screening Cc1nc2ccc(NC(=O)c3ccc4c(c3)NC(=O)CS4)cc2s1 returned LDHA block -3.2.
`COc1cc(Cn2c(-c3ccc(O)c(OC)c3)nc3ccccc32)ccc1O` gave TRHR PAM 0.3, D1 agonist 1.2, TRHR ag 0.1, D1 PAM -2.7, LDHA block 2.3 and D1 antag -14.6.
`Cc1ccc(-c2n[nH]c(=O)c3ccccc23)cc1S(=O)(=O)N(C)C` gave TRHR PAM 5.0, D1 agonist 2.0, TRHR ag 0.8, D1 PAM -3.6, LDHA block -3.4 and D1 antag -1.8.
For Cc1ccc(Nc2nc(N)nc(CN3CCN(C)CC3)n2)cc1C the results were TRHR PAM 16.1, D1 agonist 2.6, TRHR ag -0.3, D1 PAM -3.7 and D1 antag 11.5.
Screening Cc1ccc(C)c(Nc2nc(NCc3ccco3)c3ccccc3n2)c1 returned LDHA block 5.9.
`O=C(O)CSCc1ccccc1` gave LDHA block -0.7.
Screening COc1ccc(CCN2CCC(CNC(=O)c3cnn(-c4cccc(Cl)c4)c3C3CCN(C(=O)OC(C)(C)C)CC3)CC2)cc1 returned TRHR PAM 17.8, D1 agonist 29.7, TRHR ag 1.6, D1 PAM 2.8, LDHA block 5.5 and D1 antag -2.1.
`Cc1ccc(C)c(OCCn2cc(C(=O)O)c3ccccc32)c1` gave TRHR PAM -4.3, D1 agonist 4.1, TRHR ag 0.0, D1 PAM -10.6, LDHA block -12.2 and D1 antag -39.9*.
For O=C(Cc1cccs1)Nc1c(NCc2ccccc2)c2ccccc2oc1=O the results were LDHA block -6.9.
`Cc1[nH]c2ccccc2c1C(=O)CSc1ccc2c(c1)OCCCO2` gave LDHA block 4.8.
Screening Cc1ccc(NC(=O)c2ccc(F)c(S(=O)(=O)NCCc3ccccc3)c2)cc1F returned TRHR PAM 3.1, D1 agonist 11.7, TRHR ag 1.6, D1 PAM -0.8, LDHA block -0.9 and D1 antag -30.2*.
Screening S=C(NCCc1ccccc1)N/N=C/c1ccccc1Cl returned TRHR PAM 15.5, D1 agonist 4.5, TRHR ag 0.1, D1 PAM 5.0, LDHA block -7.6 and D1 antag -32.8*.
CCCS(=O)(=O)Nc1cc(-c2cn3ccc(C)cc3n2)ccc1C was read as TRHR PAM 0.9, D1 agonist 0.2, TRHR ag -2.8, D1 PAM 58.6*, LDHA block -0.9 and D1 antag 2.8.
For CCN1CC(CN(C)Cc2nnc(C(C)(C)C)o2)Oc2ccccc21 (stereo not given) the results were LDHA block 13.3.
Screening CCCCCCn1c(=O)[nH]c2nc3cc(N)c(C)cc3nc2c1=O returned TRHR PAM 22.6, D1 agonist 294.5*, TRHR ag -0.8, D1 PAM -1.4, LDHA block 26.5 and D1 antag -6.5.
O=C(Nc1cccc(Cl)c1)C1CC2CCCC(C1)C2=O (stereo not given) was read as LDHA block -3.1.
Screening Cc1cc(C)c(S(=O)(=O)Nc2ccc(C(N)=O)cc2)c(C)c1 returned TRHR PAM 0.9, D1 agonist 2.1, TRHR ag 0.3, D1 PAM -1.8, LDHA block 1.0 and D1 antag -42.9*.
O=C(C1CCCN1S(=O)(=O)c1ccccc1)N1CCCCC1 (stereo not given) was read as LDHA block -1.2.
Screening COc1ccc([N+](=O)[O-])cc1COc1ccc2c(-c3ccccc3)cc(=O)oc2c1 returned TRHR PAM -4.0, D1 agonist 4.6, TRHR ag 1.3, D1 PAM -13.6, LDHA block 3.1 and D1 antag -32.9*.
For Cc1cc(CNC(=O)Cc2ccccc2)c2ccccc2n1 the results were TRHR PAM -6.9, D1 agonist 2.2, TRHR ag 0.4, D1 PAM 1.7, LDHA block -2.2 and D1 antag 1.5.
`O=C(C1CCCO1)N1CCN(S(=O)(=O)c2ccc(Cl)cc2)CC1` (stereo not given) gave TRHR PAM 0.0, D1 agonist 2.9, TRHR ag 0.1, D1 PAM -8.8, LDHA block 4.6 and D1 antag -47.1*.
For Cc1cccc(N(C)C(=O)COC(=O)c2ccc(F)cc2)c1 the results were LDHA block 1.0.
`O=C(COc1ncnc2ccccc12)Nc1ccc(Cl)c(Cl)c1` gave LDHA block 7.3.
COc1ccccc1-c1nc2cc(NC(=O)c3ccccc3Cl)ccc2o1 was read as TRHR PAM -3.5, D1 agonist 3.6, TRHR ag -0.6, D1 PAM 0.7, LDHA block -9.3 and D1 antag 4.1.
S=c1sc2ccccc2n1CCc1ccncc1 was read as TRHR PAM -2.9, D1 agonist 6.0, TRHR ag -0.5, D1 PAM -7.7, LDHA block 0.7 and D1 antag -39.2*.
CC(NC(=O)c1ccc(Cl)cc1Cl)C(c1ccccc1)N1CCOCC1 (stereo not given) was read as TRHR PAM -1.6, D1 agonist 0.7, TRHR ag -2.0, D1 PAM -0.2, LDHA block -10.4 and D1 antag -3.2.
Screening COc1cc(OC)c(NC(=O)C2=C(C)C(=O)OC23CCCCCC3)cc1Cl returned TRHR PAM 14.2, D1 agonist -0.7, TRHR ag 0.1, D1 PAM -5.5, LDHA block 1.7 and D1 antag -69.8*.
